Assay results from PubChem BioAssay (EPA / NIEHS).
Results filed as inconclusive are left out. Active and inactive are the calls of the source. The calls were made as follows, unless noted: active = hit-call score of the fitted dose curve at least 0.9, where 1 is the maximum; inconclusive = response in the unintended direction; inactive = score below 0.9.

Experiments:
[1] = ATG_TAL_CIS: Attagene CIS-FACTORIAL HepG2 Assay for human TAL Basal Promoter (AID 2282966; active = hit-call score of the fitted dose curve at least 0.9, where 1 is the maximum; inactive = score below 0.9;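 also: background control endpoint measuring basal TAL promoter reporter mRNA not a specific factor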); conditions: HepG2 Attagene cis-factorial TAL promoter reporter; actives raise or lower the signal
Method in brief: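 Fluorescence of labelled reporter cDNA fragments, resolved by capillary electrophoresis, gave the readout. Human HepG2 liver cells carried transiently transfected cis-element reporter units and were treated for 24 hours; activity was fitted bidirectionally against DMSO.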

[2] = ATG_TGFb_CIS: Attagene CIS-FACTORIAL HepG2 Assay for human Transforming Growth Factor (TGF) (AID 2282967; active = hit-call score of the fitted dose curve at least 0.9, where 1 is the maximum; inactive = score below 0.9); conditions: HepG2 Attagene CIS TGFb reporter, mRNA transcription; actives raise or lower the signal
Method in brief: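 Transient MRTU transfection of HepG2 (FuGene 6). Dose 24 h. TriZol RNA, oligo(dT) RT, PCR, 6-FAM primer extension, HpaI cut, CE. Bidirectional fit, DMSO = baseline.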

[3] = biological target: Nuclear receptor subfamily 1 group I member 3 (Homo sapiens) (UniProt Q14994); test: ATG_CAR_TRANS: Attagene TRANS-FACTORIAL HepG2 Assay for human Constitutive Androstane Receptor (CAR) (AID 2282969); conditions: HepG2 Attagene TRANS-FACTORIAL CAR reporter;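 also: activators raise reporter mRNA above DMSO so AC50 marks induction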
Chain of Nuclear receptor subfamily 1 group I member 3 (Homo sapiens) (Q14994 whole entry, looked up, the tested form may be a part): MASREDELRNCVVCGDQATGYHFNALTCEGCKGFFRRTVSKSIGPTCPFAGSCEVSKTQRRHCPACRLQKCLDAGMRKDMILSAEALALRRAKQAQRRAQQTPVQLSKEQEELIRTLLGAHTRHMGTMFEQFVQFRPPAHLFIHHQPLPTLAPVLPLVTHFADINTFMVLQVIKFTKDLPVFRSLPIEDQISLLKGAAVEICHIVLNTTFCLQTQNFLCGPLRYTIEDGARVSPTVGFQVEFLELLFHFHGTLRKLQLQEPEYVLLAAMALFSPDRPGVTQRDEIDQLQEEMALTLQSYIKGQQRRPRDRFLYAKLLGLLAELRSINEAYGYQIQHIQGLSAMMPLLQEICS
Method in brief: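 HepG2 cells transiently transfected with multiplexed GAL4-UAS reporter units expressing chimeric NR-Gal4 proteins; compound exposure 24 h. Reporter mRNA measured by RT-PCR, 6-FAM labelling, HpaI digestion and capillary electrophoresis; gain-of-signal fitted against DMSO baseline.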

[4] = biological target: X-box-binding protein 1 (Homo sapiens) (UniProt P17861); test: ATG_Xbp1_CIS: Attagene CIS-FACTORIAL HepG2 Assay for human X-box Binding Protein 1 (XBP1) (AID 2282972; active = hit-call score of the fitted dose curve at least 0.9, where 1 is the maximum; inactive = score below 0.9); conditions: HepG2 XBP1 cis-element reporter, Attagene multiplex; actives raise or lower the signal
Chain of X-box-binding protein 1 (Homo sapiens) (P17861 whole entry, looked up): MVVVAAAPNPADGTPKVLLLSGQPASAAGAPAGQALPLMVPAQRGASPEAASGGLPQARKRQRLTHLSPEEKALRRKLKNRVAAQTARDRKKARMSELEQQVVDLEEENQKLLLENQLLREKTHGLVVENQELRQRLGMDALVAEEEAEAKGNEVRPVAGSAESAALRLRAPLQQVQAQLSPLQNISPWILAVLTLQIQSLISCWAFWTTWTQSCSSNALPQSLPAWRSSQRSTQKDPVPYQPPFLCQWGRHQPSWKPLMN
Method in brief: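 HepG2 cells transiently transfected with multiple cis-element reporter units report endogenous TF activity; 24 h exposure, then reporter mRNA measured by RT-PCR, 6-FAM labelling, HpaI digestion and capillary electrophoresis. Bidirectional fitting versus DMSO.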

[5] = ATG_M_19_TRANS: Attagene TRANS-FACTORIAL HepG2 Assay for M19 Transcription Factor (Internal Marker) (AID 2282974); conditions: HepG2 Attagene TRANS-FACTORIAL M19 internal marker reporter
Method in brief: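 Multiplexed TRANS format: HepG2 liver cells bearing transient GAL4-UAS reporter units, chemical treatment 24 h, reporter transcripts quantified by RT-PCR plus capillary electrophoresis. DMSO defines baseline.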

[6] = ATG_GAL4_TRANS: Attagene TRANS-FACTORIAL HepG2 Assay for GAL4 (Internal Marker) (AID 2282976); conditions: HepG2 Attagene TRANS GAL4 internal marker reporter
Method in brief: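 First, HepG2 cells were transfected with reporter units under GAL4-UAS control. Next, they were treated with chemical for 24 h. Finally, RNA was reverse-transcribed, PCR-amplified, FAM-labelled and resolved by capillary electrophoresis, with induction scored against DMSO.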

[7] = biological target: Oxysterols receptor LXR-alpha (Homo sapiens) (UniProt Q13133); test: ATG_LXRa_TRANS: Attagene TRANS-FACTORIAL HepG2 Assay for human Liver X Receptor alpha (LXRa) (AID 2282980); conditions: HepG2 Attagene TRANS reporter, LXRa transactivation
Chain of Oxysterols receptor LXR-alpha (Homo sapiens) (Q13133 whole entry, looked up, the tested form may be a part): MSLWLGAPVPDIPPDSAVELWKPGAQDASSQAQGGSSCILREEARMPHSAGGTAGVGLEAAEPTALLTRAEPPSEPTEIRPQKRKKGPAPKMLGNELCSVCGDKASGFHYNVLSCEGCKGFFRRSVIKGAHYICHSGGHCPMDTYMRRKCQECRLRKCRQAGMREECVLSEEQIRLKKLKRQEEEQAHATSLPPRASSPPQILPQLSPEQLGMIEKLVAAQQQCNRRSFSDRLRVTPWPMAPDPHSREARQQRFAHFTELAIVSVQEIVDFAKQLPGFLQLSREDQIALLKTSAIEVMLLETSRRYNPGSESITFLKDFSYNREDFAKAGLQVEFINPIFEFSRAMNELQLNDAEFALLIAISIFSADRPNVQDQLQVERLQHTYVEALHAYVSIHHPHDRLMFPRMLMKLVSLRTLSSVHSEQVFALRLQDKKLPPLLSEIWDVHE
Method in brief: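 Transfect HepG2 with GAL4-UAS multiplex reporter constructs (TRANS format, chimeric receptor-GAL4); treat 24 h; extract RNA, reverse-transcribe, PCR-amplify, FAM-label, HpaI-digest; resolve fragments by capillary electrophoresis. Upward response vs DMSO.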

[8] = biological target: Hepatocyte nuclear factor 4-alpha (Homo sapiens) (UniProt P41235); test: ATG_HNF4a_TRANS: Attagene TRANS-FACTORIAL HepG2 Assay for human Hepatocyte Nuclear Factor 4 alpha (HNF4a) (AID 2282982); conditions: HepG2 HNF4a transactivation reporter, mRNA readout
Chain of Hepatocyte nuclear factor 4-alpha (Homo sapiens) (P41235 whole entry, looked up, the tested form may be a part): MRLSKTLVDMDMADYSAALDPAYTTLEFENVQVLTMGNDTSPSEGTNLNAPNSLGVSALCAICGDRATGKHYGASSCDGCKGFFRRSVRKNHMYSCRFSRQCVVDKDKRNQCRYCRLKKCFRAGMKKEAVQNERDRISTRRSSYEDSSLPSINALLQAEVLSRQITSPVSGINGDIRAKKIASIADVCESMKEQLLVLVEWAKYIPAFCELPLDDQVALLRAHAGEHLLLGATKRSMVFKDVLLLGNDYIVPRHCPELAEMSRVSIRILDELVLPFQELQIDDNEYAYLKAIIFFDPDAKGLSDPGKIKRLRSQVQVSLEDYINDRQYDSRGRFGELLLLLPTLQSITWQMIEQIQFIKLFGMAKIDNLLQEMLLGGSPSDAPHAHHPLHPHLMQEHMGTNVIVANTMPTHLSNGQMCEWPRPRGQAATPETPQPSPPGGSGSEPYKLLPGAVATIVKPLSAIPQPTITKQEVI
Method in brief: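 Cells used were human HepG2, transiently carrying GAL4-UAS reporter units read out against exogenous NR-GAL4 chimeras. Reporter transcript levels after 24 h dosing were quantified by fluorescent RT-PCR and capillary electrophoresis.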

[9] = ATG_M_06_TRANS: Attagene TRANS-FACTORIAL HepG2 Assay for M06 Transcription Factor (Internal Marker) (AID 2282983); conditions: HepG2 Attagene TRANS M06 internal marker reporter
Method in brief: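 Transfect HepG2 with MRTUs → dose compounds 24 h → isolate RNA, oligo(dT) RT → PCR with reporter primers → 6-FAM primer extension → HpaI digest → CE fragment analysis. Positive direction vs DMSO.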

[10] = ATG_M_32_TRANS: Attagene TRANS-FACTORIAL HepG2 Assay for M32 Transcription Factor (Internal Marker) (AID 2282984); conditions: HepG2 Attagene TRANS M32 internal marker reporter;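 also: transcript level of a background control reporter unit measured by RT-PCR and capillary electrophoresis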
Method in brief: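 Human hepatoma HepG2, transient MRTU transfection, 24 h treatment. RNA → RT-PCR → fluorescent primer extension → HpaI digest (2 h, 37 C) → CE. Positive-direction fit vs DMSO.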

[11] = biological target: Nuclear receptor subfamily 4 group A member 2 (Homo sapiens) (UniProt P43354); test: ATG_NURR1_TRANS: Attagene TRANS-FACTORIAL HepG2 Assay for human Nuclear Receptor Related Protein 1 (NURR1) (AID 2282985); conditions: HepG2 Attagene TRANS reporter, mRNA readout
Chain of Nuclear receptor subfamily 4 group A member 2 (Homo sapiens) (P43354 whole entry, looked up): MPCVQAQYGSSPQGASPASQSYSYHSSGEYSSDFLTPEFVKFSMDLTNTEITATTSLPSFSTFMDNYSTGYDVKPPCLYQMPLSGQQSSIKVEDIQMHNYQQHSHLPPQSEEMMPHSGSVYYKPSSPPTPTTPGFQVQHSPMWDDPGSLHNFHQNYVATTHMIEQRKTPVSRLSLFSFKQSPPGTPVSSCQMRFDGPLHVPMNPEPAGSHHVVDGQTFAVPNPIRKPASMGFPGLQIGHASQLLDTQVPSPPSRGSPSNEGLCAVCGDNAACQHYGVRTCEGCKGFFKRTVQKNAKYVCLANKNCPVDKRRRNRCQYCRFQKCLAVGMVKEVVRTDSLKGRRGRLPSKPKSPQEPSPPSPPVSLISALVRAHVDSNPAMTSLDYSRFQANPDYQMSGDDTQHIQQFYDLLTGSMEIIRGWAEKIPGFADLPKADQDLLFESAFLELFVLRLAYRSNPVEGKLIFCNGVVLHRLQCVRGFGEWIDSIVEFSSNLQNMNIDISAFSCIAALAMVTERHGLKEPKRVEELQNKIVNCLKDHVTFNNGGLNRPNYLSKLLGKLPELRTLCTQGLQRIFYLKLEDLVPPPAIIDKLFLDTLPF
Method in brief: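 After 24 h chemical dosing, total RNA from transiently transfected HepG2 cells was reverse-transcribed and reporter cDNA PCR-amplified, FAM-labelled and analysed by capillary electrophoresis. Activity fitted in positive direction, DMSO as negative control.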

[12] = biological target: Transcriptional activator Myb (Homo sapiens) (UniProt P10242); test: ATG_Myb_CIS: Attagene CIS-FACTORIAL HepG2 Assay for human Myeloblastosis (Myb) Proto-Oncogene Transcription Factor (AID 2282986; active = hit-call score of the fitted dose curve at least 0.9, where 1 is the maximum; inactive = score below 0.9); conditions: HepG2 Attagene CIS-FACTORIAL Myb reporter transcription; actives raise or lower the signal
Chain of Transcriptional activator Myb (Homo sapiens) (P10242 whole entry, looked up): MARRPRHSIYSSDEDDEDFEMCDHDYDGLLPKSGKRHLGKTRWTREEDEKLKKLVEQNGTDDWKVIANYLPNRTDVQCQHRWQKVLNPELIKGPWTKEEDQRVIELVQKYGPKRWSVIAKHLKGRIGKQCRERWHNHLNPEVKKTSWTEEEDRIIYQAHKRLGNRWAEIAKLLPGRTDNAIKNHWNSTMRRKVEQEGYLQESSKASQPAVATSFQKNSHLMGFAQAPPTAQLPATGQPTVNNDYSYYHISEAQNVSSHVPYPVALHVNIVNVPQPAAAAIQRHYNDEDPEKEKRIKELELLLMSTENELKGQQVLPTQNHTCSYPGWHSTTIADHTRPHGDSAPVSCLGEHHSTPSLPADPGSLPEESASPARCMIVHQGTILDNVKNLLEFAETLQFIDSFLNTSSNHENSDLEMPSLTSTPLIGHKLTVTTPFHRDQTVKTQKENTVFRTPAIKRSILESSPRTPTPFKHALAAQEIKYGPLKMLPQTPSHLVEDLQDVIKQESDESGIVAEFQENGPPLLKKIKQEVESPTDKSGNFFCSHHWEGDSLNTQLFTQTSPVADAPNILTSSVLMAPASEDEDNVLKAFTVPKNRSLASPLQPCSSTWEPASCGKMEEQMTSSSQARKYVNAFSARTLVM
Method in brief: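 Using HepG2 liver cells bearing transiently transfected cis-promoter reporter constructs, the assay measures induction or loss of reporter mRNA after 24 hours of dosing. Detection used fluorescently labeled RT-PCR products separated by capillary electrophoresis.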

[13] = biological target: Nuclear respiratory factor 1 (Homo sapiens) (UniProt Q16656); test: ATG_NRF1_CIS: Attagene CIS-FACTORIAL HepG2 Assay for human Nuclear Respiratory Factor 1 (NRF1) Orphan Gene (AID 2282987; active = hit-call score of the fitted dose curve at least 0.9, where 1 is the maximum; inactive = score below 0.9); conditions: HepG2 NRF1 cis-element reporter, Attagene multiplex; actives raise or lower the signal
Chain of Nuclear respiratory factor 1 (Homo sapiens) (Q16656 whole entry, looked up): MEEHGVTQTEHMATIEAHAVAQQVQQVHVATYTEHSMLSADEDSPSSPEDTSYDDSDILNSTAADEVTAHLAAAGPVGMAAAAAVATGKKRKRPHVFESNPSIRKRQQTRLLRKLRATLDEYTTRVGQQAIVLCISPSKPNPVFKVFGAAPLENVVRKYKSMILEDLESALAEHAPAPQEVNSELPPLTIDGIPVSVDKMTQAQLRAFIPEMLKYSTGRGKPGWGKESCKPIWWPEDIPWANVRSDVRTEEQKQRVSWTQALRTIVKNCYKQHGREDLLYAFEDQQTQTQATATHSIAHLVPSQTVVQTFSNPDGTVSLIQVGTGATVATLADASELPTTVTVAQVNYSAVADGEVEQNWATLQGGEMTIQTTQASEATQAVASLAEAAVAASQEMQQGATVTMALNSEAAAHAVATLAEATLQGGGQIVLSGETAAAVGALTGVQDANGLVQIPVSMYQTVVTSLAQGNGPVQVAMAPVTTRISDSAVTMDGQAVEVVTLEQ
Method in brief: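 Reporter mRNA induction or loss in HepG2 cells after 24 h dosing; cis-regulated reporter constructs report endogenous transcription-factor activity. Quantified by RT-PCR/capillary electrophoresis fluorescence, DMSO-referenced.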

[14] = ATG_VDRE_CIS: Attagene CIS-FACTORIAL HepG2 Assay for human Vitamin D Receptor Element (VDRE) (AID 2282968; active = hit-call score of the fitted dose curve at least 0.9, where 1 is the maximum; inactive = score below 0.9); conditions: HepG2 VDRE cis-reporter transcription, actives raise or lower the signal
Method in brief: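 RT-PCR/CE readout of reporter mRNA; HepG2, transient transfection, 24 h dosing; DMSO baseline; bidirectional analysis.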

[15] = biological target: Oxysterols receptor LXR-beta (Homo sapiens) (UniProt P55055); test: ATG_LXRb_TRANS: Attagene TRANS-FACTORIAL HepG2 Assay for human Liver X Receptor beta (LXRb) (AID 2282981); conditions: HepG2 Attagene TRANS GAL4-LXRb reporter, mRNA
Method in brief: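 In this TRANS format, exogenous chimeric NR-Gal4 protein activity, not endogenous factors, drives reporter expression in transfected human HepG2 cells. Exposure lasted 24 h; reporter mRNA was read by fluorescent capillary electrophoresis.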

[16] = biological target: Estrogen receptor (Homo sapiens) (UniProt P03372); test: ATG_ERa_TRANS: Attagene TRANS-FACTORIAL HepG2 Assay for human Estrogen Receptor alpha (ERa) (AID 2282970); conditions: HepG2 Attagene TRANS ERa GAL4 reporter, mRNA
Chain of Estrogen receptor (Homo sapiens) (P03372 whole entry, looked up, the tested form may be a part): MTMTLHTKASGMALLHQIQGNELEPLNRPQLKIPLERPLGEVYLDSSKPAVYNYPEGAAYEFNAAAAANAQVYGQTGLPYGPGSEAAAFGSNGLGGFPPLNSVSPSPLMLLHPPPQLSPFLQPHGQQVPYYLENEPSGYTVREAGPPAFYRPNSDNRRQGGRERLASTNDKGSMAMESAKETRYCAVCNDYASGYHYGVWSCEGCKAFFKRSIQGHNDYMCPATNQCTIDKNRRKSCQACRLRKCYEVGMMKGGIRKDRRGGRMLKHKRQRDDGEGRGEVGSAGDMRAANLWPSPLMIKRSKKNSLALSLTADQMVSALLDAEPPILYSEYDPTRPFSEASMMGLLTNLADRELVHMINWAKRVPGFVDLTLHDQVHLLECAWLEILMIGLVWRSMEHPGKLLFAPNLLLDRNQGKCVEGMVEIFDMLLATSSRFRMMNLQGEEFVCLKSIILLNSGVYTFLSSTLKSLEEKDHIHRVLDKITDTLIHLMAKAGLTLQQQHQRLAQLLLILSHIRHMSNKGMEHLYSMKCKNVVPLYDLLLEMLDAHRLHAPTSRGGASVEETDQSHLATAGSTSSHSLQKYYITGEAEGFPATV
Method in brief: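 Human liver HepG2, transient transfection of multiple GAL4-UAS reporter units; TRANS format (exogenous NR-Gal4 chimera). 24 h dosing. Readout: reporter mRNA, RT-PCR, 6-FAM primer extension, HpaI digest, capillary electrophoresis. Positive direction vs DMSO.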

[17] = biological target: Steroid hormone receptor ERR1 (Homo sapiens) (UniProt P11474); test: ATG_ERRa_TRANS: Attagene TRANS-FACTORIAL HepG2 Assay for human Estrogen-Related Receptor alpha (ERRa) (AID 2282971); conditions: HepG2 Attagene TRANS reporter, ERRa transactivation
Method in brief: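 Reporter transcript induction was quantified by RT-PCR and capillary electrophoresis of FAM-labelled, HpaI-cut products after 24 h treatment of HepG2 cells carrying transiently transfected GAL4-UAS reporter units and an exogenous ERRa-Gal4 fusion; activity scored as increase over DMSO.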

[18] = biological target: Estrogen-related receptor gamma (Homo sapiens) (UniProt P62508); test: ATG_ERRg_TRANS: Attagene TRANS-FACTORIAL HepG2 Assay for human Estrogen-Related Receptor gamma (ERRg) (AID 2282977); conditions: HepG2 Attagene TRANS reporter, ERRg transactivation;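 also: hits increase reporter signal over DMSO so potencies reflect activators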
Method in brief: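 HepG2 cells transiently transfected with multiplexed GAL4-UAS reporter units driven by chimeric NR-Gal4 proteins; 24 h exposure. Reporter mRNA quantified by RT-PCR, fluorescent labelling, HpaI digestion and capillary electrophoresis; gain of signal vs DMSO.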

[19] = biological target: Glucocorticoid receptor (Homo sapiens) (UniProt P04150); test: ATG_GR_TRANS: Attagene TRANS-FACTORIAL HepG2 Assay for human Glucocorticoid Receptor (GR) (AID 2282978); conditions: HepG2 Attagene TRANS GR reporter, mRNA transcription;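 also: activators score as hits since higher reporter transcript over DMSO is fitted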
Chain of Glucocorticoid receptor (Homo sapiens) (P04150 whole entry, looked up, the tested form may be a part): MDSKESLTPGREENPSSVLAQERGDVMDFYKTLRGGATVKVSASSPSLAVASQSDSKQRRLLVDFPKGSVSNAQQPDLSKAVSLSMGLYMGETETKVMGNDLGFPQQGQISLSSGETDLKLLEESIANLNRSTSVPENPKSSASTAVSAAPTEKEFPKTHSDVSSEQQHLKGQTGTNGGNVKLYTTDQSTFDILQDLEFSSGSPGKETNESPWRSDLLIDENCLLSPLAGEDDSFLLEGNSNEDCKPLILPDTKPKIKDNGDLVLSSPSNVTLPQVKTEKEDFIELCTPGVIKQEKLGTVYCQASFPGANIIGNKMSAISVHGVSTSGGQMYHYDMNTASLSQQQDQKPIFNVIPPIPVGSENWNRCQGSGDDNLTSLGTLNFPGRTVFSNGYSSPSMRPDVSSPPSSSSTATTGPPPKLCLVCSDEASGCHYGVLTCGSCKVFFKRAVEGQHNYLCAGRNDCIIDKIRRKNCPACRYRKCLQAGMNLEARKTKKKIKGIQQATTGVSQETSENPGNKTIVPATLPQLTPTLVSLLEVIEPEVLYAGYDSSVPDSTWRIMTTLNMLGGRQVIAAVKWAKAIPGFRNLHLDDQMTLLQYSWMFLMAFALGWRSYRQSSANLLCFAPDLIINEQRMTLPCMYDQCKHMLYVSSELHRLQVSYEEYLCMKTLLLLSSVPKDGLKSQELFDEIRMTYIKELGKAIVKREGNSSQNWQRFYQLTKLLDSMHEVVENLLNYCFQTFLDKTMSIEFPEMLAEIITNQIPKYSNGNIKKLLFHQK
Method in brief: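 Transiently transfected HepG2 cells express chimeric NR-GAL4 proteins acting on GAL4-UAS reporter units. Compounds are applied for 24 h. mRNA induction over DMSO is measured by capillary electrophoresis.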

[20] = biological target: Bile acid receptor (Homo sapiens) (UniProt Q96RI1); test: ATG_FXR_TRANS: Attagene TRANS-FACTORIAL HepG2 Assay for Farnesoid X Receptor (FXR) (AID 2282979); conditions: HepG2 Attagene TRANS FXR-GAL4 reporter transcription;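 also: hits raise reporter mRNA above DMSO so AC50 marks FXR activation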
Method in brief: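 Transient transfection of HepG2 with multiplexed GAL4-UAS reporter units; exogenous FXR-GAL4 chimera. Dose 24 h → TriZol RNA → oligo(dT) RT → PCR, 6-FAM primer extension, HpaI cut → CE. Gain vs DMSO.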

Measured: AC50

CCCCCCCCCCCCN
inactive: [1] | [2] | [3] | [4] | [5] | [6] | [7] | [8] | [9] | [10] | [11] | [12] | [13]

c1cc(C(c2ccc(OCC3CO3)cc2)c2ccc(OCC3CO3)cc2)ccc1OCC1CO1 (configuration not stated)
inactive: [15] | [8] | [9] | [10] | [11] | [12]
active: [1] 24.2 µM | [2] 23.7 µM | [14] 10 µM | [4] 7.9 µM | [13] 24 µM

O=C(O)c1snc(Cl)c1Cl
inactive: [1] | [2] | [15] | [8] | [9] | [10] | [12] | [13]
active: [14] 161 µM | [4] 140 µM

CCn1c2ccccc2c2cc(N)ccc21
inactive: [1] | [2] | [3] | [16] | [17] | [4] | [18] | [7] | [9] | [10] | [11] | [12] | [13]

CC(=O)C(C)=O
inactive: [1] | [2] | [14] | [4] | [19] | [15] | [8] | [9] | [11] | [12] | [13]

CC[Si](OC(C)=O)(OC(C)=O)OC(C)=O
active: [14] 33.8 µM
inactive: [1] | [2] | [4] | [7] | [8] | [9] | [12] | [13]

Cc1cc(C2(c3cc(C)c(O)cc3C)OS(=O)(=O)c3ccccc32)c(C)cc1O
inactive: [1] | [2] | [3] | [4] | [5] | [6] | [19] | [8] | [9] | [12] | [13]
active: [16] 4.2 µM

FC1(F)C(F)(F)C(F)(F)C2(F)C(F)(C1(F)F)C(F)(F)C(F)(F)C1(F)C(F)(F)C(F)(F)C(F)(F)C(F)(F)C12F (configuration not stated)
inactive: [1] | [2] | [14] | [19] | [8] | [9] | [12]

CC1CCC2CC1C2(C)C (configuration not stated)
inactive: [1] | [2] | [3] | [4] | [5] | [15] | [8] | [12]

CN(CCOc1ccc(CC2SC(=O)NC2=O)cc1)c1ccccn1 (configuration not stated)
inactive: [1] | [2] | [3] | [16] | [4] | [5] | [20] | [7] | [15] | [9] | [10] | [11] | [12] | [13]

O=C(O)c1ccc([N+](=O)[O-])cc1
inactive: [1] | [2] | [14] | [6] | [19] | [15] | [8] | [9] | [10] | [12] | [13]

CCCCCOC(=O)CCC
inactive: [1] | [2] | [3] | [17] | [4] | [5] | [6] | [18] | [7] | [15] | [10] | [12] | [13]
